High-throughput results: PubChem, National Center for Advancing Translational Sciences (NCATS)
Shown are actives, neighbours in structure and some others; about 14% of the full set was active somewhere.
HCMV inh: human cytomegalovirus inhibition. activity change, negative = inhibition, % at 57.5 µM. 4.5% of 410,000 active. HFF cells, HCMV-luciferase reporter, 72 h; active compounds read low. AID 1259415; in the data active = activity change below about -60%; inconclusive = no clear call, values can overlap the other calls; inactive = above about -39%
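Two-dose cell screen: HFF monolayers treated with compounds and infected with luciferase-expressing HCMV at 1 PFU/cell, 72 h at 37C, then lysed for luciferase measurement.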
Pf growth 48h: P. falciparum growth inhibition at 48 hours (one generation) | 5.9% of 310,000 active | Potency, µM (doses to about 28.7 µM), most hits filed as inhibitors | P. falciparum luciferase growth in erythrocytes, 48 h
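A one-generation exposure of luciferase-tagged malaria parasites in RPMI 1640/Albumax erythrocyte culture, 37 C and 5% CO2. Inhibition is inferred from decreased luminescence after adding detection reagent.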
Pf growth 96h: inhibits malaria parasite growth, 96 h; P. falciparum luciferase reporter growth, 96 h; Potency, µM (series often up to 28.7 µM), hits mostly inhibitors; 6.9% of 320,000 active
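P. falciparum expressing integrated firefly luciferase grown in erythrocytes (2% hematocrit, 0.05% parasitemia final) with compounds for 96 hours at 37 C, 5% CO2. Growth inhibition read as loss of luminescence after adding luciferase detection reagent.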
HCV inh: inhibitors of hepatitis C virus infection; Huh7.5.1 HCVcc-Cre infection, luciferase reporter, 44 h; 3.4% of 340,000 active; Potency, µM (highest dose often 41.8 µM), actives largely listed as inhibitors
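Cells (1,000/well) were plated 4 h before compound, then infected with HCVcc-Cre virus (~0.5 moi). After 44 h further culture, infection was read as luciferase luminescence following a 15 min substrate incubation at room temperature.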
LASV entry inh: blocks Lassa virus binding to or entry into cells; Lassa virus pseudotype entry inhibition, cell reporter; Potency, µM (doses to about 37.9 µM), actives largely listed as inhibitors; AID 540256; 1.2% of 300,000 active; calls by dose curve; tested in HEK293 cells; note: nearly all actives have a fitted effect of over 50% in size
MARV entry inh: Marburg virus entry inhibition | AID 540276 | 1.8% of 300,000 active | Marburg virus pseudotyped entry inhibition, cell reporter | Potency, µM (top dose mostly 37.8 µM), usual class: inhibitors; calls by dose curve; tested in HEK293 cells
Numbers stand for hits; i = inactive; ? = inconclusive; nt = no result given; ! = repeats disagree. Unless noted, calls come from the whole dose curve; as a rule, active = well fitted inhibition curve with a large enough effect; inconclusive = small, poorly fitted or top-dose-only effect, or another doubt; inactive = no such curve, though single readings can be large or run the other way.

SMILES	HCMV inh	Pf growth 48h	Pf growth 96h	HCV inh	LASV entry inh	MARV entry inh
COc1ccccc1NC(=O)C1=C(C)N(c2ccccc2)C(=S)NC1c1cccc(C(F)(F)F)c1 (stereo not drawn)	-96	nt	?	?	?	?
O=c1c2ccccc2[nH]c(=S)n1CCCN1CCN(C2CCCCC2)CC1	i	13µM	nt	i	i	i
Cc1ccc(C)c(N2CCN(CCCNC(=O)c3cnn(-c4ccc(F)cc4)c3C3CCN(C(=O)OC(C)(C)C)CC3)CC2)c1	i	nt	nt	nt	i	nt
CN1CCc2nc(NC(=O)COc3ccc4ccccc4c3)sc2C1	-82	?	i	?	?	?
COc1ccccc1OC(C)C(=O)Nc1ccccc1C(=O)NCc1cccnc1 (stereo not drawn)	i	i	i	i	nt	i
CCN(C(=O)/C=C/c1ccc2c(c1)OCO2)c1ccccc1	-71	i	i	i	i	i
CN(C)S(=O)(=O)c1ccc(C(=O)Nc2nnc(SCC(=O)N3CCOCC3)s2)cc1	i	nt	nt	nt	nt	nt
CCN(CC)S(=O)(=O)c1ccc(N2CCCC2)c(NC(=O)Cc2cc(OC)c(OC)c(OC)c2)c1	i	7.4µM	?	?	nt	i
CCOc1ccc(-n2c(SC(C)C)nc3c(c2=O)SCC3)cc1	i	8.3µM	i	i	i	i
CCn1c(C)c(C)c2cc(C(=O)N3CCc4ccccc4C3)ccc21	-85.0	?	i	?	nt	nt
Cc1ccc2nc(-c3ccc(Cl)cc3)cc(C(=O)OCC(=O)c3ccccc3)c2c1	i	nt	nt	nt	i	nt
CCOc1ccccc1NC(=O)C(=O)NCCc1sc(-c2cccc(F)c2)nc1C	i	nt	nt	nt	i	nt
Cc1cccc(C(=O)NC2CCN(C(=O)Nc3ccccc3C)CC2)c1	-103	i	i	i	nt	nt
CCC[C@H](CN[C@@H](CNC)[C@H](C)CC)NCCc1cc(C(F)(F)F)cc(C(F)(F)F)c1	-78.0	4.15µM	2.08µM	?	nt	nt
Cc1nc2ccc(NC(=O)c3ccc(Cl)c(NC(=O)c4cccs4)c3)cc2s1	i	i	i	10µM	i	?
O=C(COc1cccc(NC(=O)c2ccccc2)c1)c1ccccc1	i	i	i	i	i	?
CC(=O)N1c2ccc(Cl)cc2C2C=CCC2C1c1cccc2ccccc12 (stereo not drawn)	nt	13µM	i	?	?	?
CCc1ccc(S(=O)(=O)c2cn(Cc3ccccc3F)c3cc(OC)c(OC)cc3c2=O)cc1	i	nt	nt	nt	?	i
COCCn1c(C)cc(C(=O)COC(=O)CCS(=O)(=O)c2ccc(C)cc2)c1C	i	i	i	i	i	i
COc1cc(/C=C(/C#N)c2ccc(C)cc2)ccc1Oc1ccc([N+](=O)[O-])cn1	i	?	i	10µM	i	i
Cc1ccc[n+](CC(=O)Nc2ccc(N(C)C)cc2)c1	i	i	5.2µM	i	nt	nt
CC(=O)CSc1nc2cc3c(cc2cc1C#N)OCCO3	i	i	i	i	?	1.41µM
Nc1[nH]c(C(=O)c2ccc(Br)cc2)c(-c2ccccn2)c1C(=O)NCCc1c[nH]c2ccccc12	i	nt	nt	nt	nt	nt
CCOC(=O)C1(c2ccccc2)CCN(CCC(=O)Nc2ccc(F)cc2)CC1	i	13µM	9.3µM	?	nt	nt
CCCCCCCCN1C(=O)[C@H](CC(=O)NCCc2ccccc2OC)C[C@@]2(C(=O)OCC)CCC=C12	i	nt	nt	nt	nt	nt
SMILES	HCMV inh	Pf growth 48h	Pf growth 96h	HCV inh	LASV entry inh	MARV entry inh
O=C(Nc1cc(-c2nc3ccccc3o2)ccc1Cl)c1cccc2c(Cl)cccc12	i	nt	nt	nt	i	i
Cc1ccc(S(=O)Cc2ccc(C(=O)NC3CCCCCC3)o2)cc1 (stereo not drawn)	i	nt	nt	nt	?	?
Cc1cc(Cl)c(S(N)(=O)=O)cc1OCC(=O)NC1CCCCC1	i	i	i	i	i	?
O=C(NCCc1ccccc1)C1CCN(S(=O)(=O)c2ccccc2)CC1	-104.0	nt	i	i	i	?
CN1CCN(C(=O)CCN2C(=O)/C(=C/c3ccccc3Cl)SC2=S)CC1	-85	i	i	?	i	?
O=C(NC1CCCCCC1)c1ccc2c(c1)sc1nc(-c3ccccc3)cn12	nt	nt	nt	nt	i	nt
O=C(CSc1nnnn1C1CC1)N1CCN(c2cccc(Cl)c2)CC1	i	nt	nt	13µM	nt	nt
Cc1ccc(-n2nc3c(N4CCCC(C(=O)NCCc5ccccc5)C4)nnc(C)c3c2C)cc1 (stereo not drawn)	?	nt	nt	nt	i	nt
